# beta cell repl: MIN6 beta-cell proliferation induction. proliferation, % at 10 µM. 330,000 tested, 0.29% active. AID 2380. MIN6 cells proliferation, ATPlite luminescence, 48 h; cells starved in 0.2% serum; 100% = growth in 10% serum;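 active = compounds whose signal lies at least 3.5 SD above the mean of all wells on their plate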;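 also: 0% = DMSO-treated cells in low-serum medium and 100% = 10% serum control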
# Platelet DG rel: modulates dense granule release in human platelets. human platelet-rich plasma, SFLLRN dense granule ATP release, luminescence. inhibition, %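 (compounds screened at 7.5 µM in platelet-rich plasma)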. 300,000 tested, 0.22% active. AID 1663;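 active = mean replicate score, as percent of positive control, at or above 50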
# GRK2 aptamer HTS: blocks RNA aptamer binding to human GRK2. bead flow cytometry, FAM-aptamer displacement from GRK2. 330,000 tested, 0.59% active. inhibition of aptamer binding, % at 10 µM;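 active = inhibition of aptamer binding above 40%, roughly 3 SD of noise, on plates passing a quality check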;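 also: median bead fluorescence of bound FAM aptamer so fluorescent compounds give negative values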
# NTR1 agonist: activates human neurotensin receptor 1 | NTR1-U2OS beta-arrestin-GFP spot imaging, agonist mode | AID 493036 | P30989 | 330,000 tested, 0.17% active | activation, % at 20 µM;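 active = activation at or above 40% of the spot to cytoplasm intensity ratio, with at least 20 cells analyzed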;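 also: 0% = DMSO without peptide and 100% = 100 nM NTR1 peptide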
# Target sequence (P30989 whole entry, looked up): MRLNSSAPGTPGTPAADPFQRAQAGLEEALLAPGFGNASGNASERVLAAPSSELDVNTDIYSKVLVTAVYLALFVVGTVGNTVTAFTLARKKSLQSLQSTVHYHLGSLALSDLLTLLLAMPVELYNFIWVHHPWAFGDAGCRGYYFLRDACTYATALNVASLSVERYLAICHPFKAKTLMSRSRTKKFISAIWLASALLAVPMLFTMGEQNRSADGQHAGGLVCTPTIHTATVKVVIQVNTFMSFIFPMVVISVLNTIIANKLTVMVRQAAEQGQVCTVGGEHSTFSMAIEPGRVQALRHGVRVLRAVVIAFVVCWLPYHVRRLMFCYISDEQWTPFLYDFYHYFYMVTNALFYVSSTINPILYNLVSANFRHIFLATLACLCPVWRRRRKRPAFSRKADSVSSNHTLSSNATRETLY
# GRK2 inh confirm: human GRK2 inhibition confirmation, cherry pick 1 | AID 504451 | aptamer displacement, % at 10 µM | bead-bound GRK2, FAM-aptamer displacement, flow cytometry | shares compounds with GRK2 aptamer HTS | 2,000 tested, 4% active;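 active = aptamer displacement above 40%, near three times the noise of non-fluorescent compounds, on plates passing quality checks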;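 also: negative values mostly reflect intrinsic compound fluorescence rather than true enhancement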
# FAM quench CP1: counter-screen for GRK2 aptamer inhibitors: fluorescent aptamer quenchers. fluorescence response (% of DMSO), % at 10 µM. AID 504580. shares compounds with GRK2 aptamer HTS. Carboxyfluorescein RNA aptamer on beads, flow cytometry quenching; active compounds read low. 2,000 tested, under 10 active;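 active = compounds that quench the bead-bound fluorescent RNA probe, cutting fluorescence to under half of the solvent control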;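 also: counterscreen run without GRK2 so only probe quenching by compound is measured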
# GRK2 CP2: confirmation of human GRK2 inhibitors binding RNA aptamer site; shares compounds with GRK2 aptamer HTS; bead-bound GRK2, FAM-aptamer displacement, flow cytometry; inhibition of aptamer binding, % at 10 µM; 360 tested, under 10 active; AID 504782;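 active = inhibition of aptamer binding above 40%, about triple the noise seen with nonglowing compounds, on plates passing quality control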;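 also: negative values mostly come from compounds that fluoresce themselves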
# FAM quench CP2: quenches fluorescent RNA aptamer, GRK2 hit artifact | shares compounds with GRK2 aptamer HTS | carboxyfluorescein RNA aptamer beads, flow cytometry quenching; active compounds read low | fluorescence response vs DMSO, % at 10 µM | 360 tested, under 10 active | AID 588494;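 active = response vs DMSO under 50%, meaning signal dropped by over half, treated as fluorescence quencher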;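 also: labelled aptamer on streptavidin beads without GRK2 as a quench counter-screen; 100% = bead fluorescence of DMSO wells and lower means quenching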
# Numbers without * were called inactive; nt = no result given. An excerpt weighted towards active compounds, which were near 1.2% of everything screened.
SMILES,beta cell repl,Platelet DG rel,GRK2 aptamer HTS,NTR1 agonist,GRK2 inh confirm,FAM quench CP1,others
CNC(=O)NC(=O)COC(=O)CCCSc1nc2ccccc2s1,0,1,2,0,nt,nt,
O=C(C[n+]1ccccc1)N/N=C/c1ccc(Br)cc1,2,nt,0,0,nt,nt,
CC(C(=O)O)n1c2ccccc2c2cnn(C)c(=O)c21 (configuration not stated),0,-1,95*,1,3,106,
CCCCCc1cccnc1,1,-15,64*,1,-1,96,
Cc1ccc(-c2nn(-c3ccccc3)cc2/C=C/C(=O)OCC(=O)NC2CC2)o1,-3,8,78*,17,-5,102,
CCNc1nc(NCC)n2c(SCC(=O)Nc3ccc(C)cc3Br)nnc2n1,1,nt,3,4,nt,nt,
CC(=O)N/N=C(\C)c1ccc2c(c1)OCCO2,0,2,72*,3,-4,96,
C[C@@H](NC(=O)c1[nH]cnc1C(=O)Nc1ccccc1)c1ccccc1,-7,nt,1,27,nt,nt,
CCN(CC)CCNC(=O)CNC(=O)c1nn(-c2ccc(OC)cc2OC)c(=O)c2ccccc12,-1,1,0,-1,-4,103,
CCOc1ccc(C(C)NC(=O)C2CCC2)cc1 (configuration not stated),0,-7,100*,0,nt,nt,GRK2 CP2=-10;FAM quench CP2=101
COc1ccccc1CNC(=O)c1cccc(S(=O)(=O)N2CCN(c3ccc(F)cc3)CC2)c1,-3,nt,1,0,-2,101,
Cc1c(C)c2ccc(OC(C)C(=O)NCCCN3CCOCC3)c(C)c2oc1=O (configuration not stated),-1,13,0,2,0,101,
CC(=O)c1cccc(NC(=O)CSCc2ccccc2)c1,1,-1,43*,0,-2,99,
N#C/C(=C\c1ccc(OC(=O)c2ccc(Br)s2)cc1)c1nc2ccccc2[nH]1,nt,nt,0,nt,nt,nt,
CC(=O)/C=C1/C(=O)Nc2ccccc21,-6,11,3,7,nt,nt,
CCCCn1c(N)c(N(CC(C)C)C(=O)CSCc2cccc(C)c2)c(=O)[nH]c1=O,-6,2,1,3,nt,nt,
O=c1ccc2cc(S(=O)(=O)N3CCOCC3)ccc2o1,3,0,56*,0,-5,101,
Cc1cccc(C(=O)NCC(c2cccs2)N2CCOCC2)c1 (configuration not stated),-2,5,6,0,nt,nt,
O=C(Cn1cnc2ccccc21)NCc1ccccc1,0,8,3,2,nt,nt,
NCCCC[C@H]1NC(=O)[C@H](CCC(=O)O)NC(=O)c2cc([N+](=O)[O-])cc(I)c2OCC[C@@H](C(N)=O)NC1=O,3,nt,56*,0,37,102,
COc1cccc(C(=O)Nc2cccc(-c3ccc(N4CCOCC4)nn3)c2)c1OC,-5,11,0,3,0,104,
CN(CC(=O)Nc1ccccc1Cl)CC(=O)N(C)c1c(N)n(Cc2ccccc2)c(=O)[nH]c1=O,-4,nt,2,0,nt,nt,
COc1ccccc1CN(C)C(=O)C1COc2ccccc2O1 (configuration not stated),4,-1,4,4,2,99,
Cc1ccc(-c2nc(NC(=O)c3nn(C)cc3[N+](=O)[O-])sc2C)cc1,5,22,1,39,nt,nt,
COc1cccc(/C=N/Nc2ncnc(N)c2[N+](=O)[O-])c1OC,-4,32,1,-2,nt,nt,
SMILES,beta cell repl,Platelet DG rel,GRK2 aptamer HTS,NTR1 agonist,GRK2 inh confirm,FAM quench CP1,others
O=C(Cn1nc(CNc2ccc(Br)cc2)[n+]2c1CCCCC2)c1ccc([N+](=O)[O-])cc1,-3,5,86*,1,-28,94,
COc1ccc(-c2c(C)oc3cc(O)cc(O)c3c2=O)cc1OC,0,-3,50*,-1,1,102,
O=C(NCc1ccccc1)Nc1cccn(Cc2ccccc2)c1=O,0,-9,57*,0,nt,nt,GRK2 CP2=6;FAM quench CP2=101
c1ccc(CN(CC2=NCCN2)c2ccccc2)cc1,3,-2,0,-3,2,100,
CC(=O)NCCN1C(=O)S/C(=C\c2cccs2)C1=O,0,-3,79*,1,-2,101,
COc1cccc(C2c3[nH]c4ccccc4c3CCN2C(=O)c2ccccc2F)c1OC (configuration not stated),-4,-4,50*,10,2,98,
O=C(OCCNc1nc(-c2ccccc2)nc2ccccc12)c1cccnc1,0,3,0,6,nt,nt,
FC(F)Sc1ccc(NC(=S)NCc2ccccc2)cc1,-6,0,1,2,nt,nt,
CN(CCO)c1ccc(C=NNc2ccc([N+](=O)[O-])cc2S(=O)(=O)Nc2ccccc2C(=O)O)cc1,-4,nt,35,-1,11,101,
CC1CN(C(=O)CCC(=O)NCc2ccccc2)c2ccccc2O1 (configuration not stated),6,0,0,-2,nt,nt,
CN(C)CCCNc1ncnc2sc(-c3ccccc3)cc12,-5,2,0,0,nt,nt,
O=c1c2c3c(sc2nc(NCCO)n1CCc1ccccc1)CCCCC3,-5,0,90*,11,-4,94,
Cc1ccccc1NC(=O)COC(=O)CCc1ccccc1,1,3,0,1,nt,nt,
CCNc1nc(OC)nc(N2CCC(Cc3ccccc3)CC2)n1,-1,23,100*,10,nt,nt,GRK2 CP2=10;FAM quench CP2=107
O=C(c1cccc(S(=O)(=O)N2CCc3ccccc32)c1)N1CCN(c2ccccc2)CC1,-4,nt,nt,3,6,92,
O=C(O)CCCCCN1C(=O)C2CCCCC2C1=O (configuration not stated),-1,0,0,0,nt,nt,
O=C(Nc1ccccc1)c1nc[nH]c1C(=O)NCCNC(=O)c1[nH]cnc1C(=O)Nc1ccccc1,2,nt,1,-1,nt,nt,
O=C(CCS(=O)(=O)c1ccccc1)Nc1ccc(Cl)cn1,-2,-2,14,-1,9,105,
Cc1cc(OCc2nc(-c3ccncc3)no2)cc(C)c1Cl,-3,2,47*,-1,-1,100,
Cc1ccc2sc(C)[n+](CCO)c2c1,-4,-2,100*,0,-2,97,
CN(C)CCCn1c(SCC(=O)Nc2nc(-c3cccc(Br)c3)cs2)nc2ccccc2c1=O,-8,1,0,6,nt,nt,
CCOc1ccc(Nc2cc3n(c(=O)n2)CCc2cc(OC)c(OC)cc2-3)cc1,-2,9,2,1,nt,nt,

# High-throughput results: PubChem, several laboratories
